Results from PubChem BioAssay (EPA / NIEHS).
Active and inactive are the calls of the source. The calls were made as follows: active = hit-call score of the fitted dose curve at least 0.9, where 1 is the maximum; inactive = score below 0.9.

Assay: CEETOX_H295R_OHPREG: CeeTox H295R High-throughput Steroidogenesis Assay for OH-Pregnenolone (OHPREG) (AID 2283434)
Settings: actives raise or lower the signal
How it was run: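 Human adrenal H295R cells were prestimulated 48 h with 10 uM forskolin, then exposed 48 h to chemical in 0.1% DMSO. Medium 17alpha-hydroxypregnenolone was quantified by HPLC-MS/MS after MTBE extraction; bidirectional fitting versus DMSO baseline.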
In the case of `CO[C@H]1/C=C/O[C@@]2(C)Oc3c(C)c(O)c4c(O)c(c(/C=N/N5CCN(C)CC5)c(O)c4c3C2=O)NC(=O)/C(C)=C\C=C\[C@H](C)[C@H](O)[C@@H](C)[C@@H](O)[C@@H](C)[C@H](OC(C)=O)[C@@H]1C`, the outcome is reported as “inactive”.
In the case of `O=C1CCC(C2CCCCC2)CC1`, the AC50 is reported as 80.4 µM (active).
With `Clc1cc(Cl)c2c(c1)N=C1CCCCCN1C2` the outcome was “inactive”.
For `C[C@]12CC[C@@H]3c4ccc(O)cc4CC[C@H]3[C@@H]1CCC2=O`, the AC50 was 1.6 µM (active).
With `Clc1ccccc1C(c1ccccc1)(c1ccccc1)n1ccnc1` the AC50 was 0.00809 µM (active).
In the case of `NC(=O)c1nc(-c2cccc(-c3cc(F)ccc3OCC(F)(F)C(F)(F)F)c2)n[nH]1`, the outcome is reported as “inactive”.
In the case of `CCCCOC(=O)c1ccc(O)cc1`, the outcome is reported as “inactive”.
In the case of `CC(C)(c1cc(Br)c(O)c(Br)c1)c1cc(Br)c(O)c(Br)c1`, the outcome is reported as “inactive”.
For `CC(=O)N1CCN(c2ccc(OC[C@H]3CO[C@](Cn4ccnc4)(c4ccc(Cl)cc4Cl)O3)cc2)CC1`, the AC50 was 1.42 µM (active).
In the case of `CCCCCCCCCCCC[N+](C)(C)C`, the outcome is reported as “inactive”.
For `CCCCCCCC[Si](OCC)(OCC)OCC`, the outcome was “inactive”.
In the case of `C[C@]12CC[C@@H]3c4ccc(O)cc4CC[C@H]3[C@@H]1CC[C@H]2O`, the AC50 is reported as 1.22 µM (active).
With `O=C1c2ccccc2C(=O)N1CCc1noc(-c2ccc(CN3CCCCCC3)s2)n1` the AC50 was 4.81 µM (active).
In the case of `Oc1ccc2ccccc2c1`, the outcome is reported as “inactive”.
For `CCCCCCCCN(C)CCCCCCCC`, the outcome was “inactive”.

Assay: CEETOX_H295R_OHPROG: CeeTox H295R High-throughput Steroidogenesis Assay for OH-Progesterone (OHPROG) (AID 2283435);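 as to AC50: 17alpha-hydroxyprogesterone secreted into medium measured by HPLC-MS/MS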
Settings: actives raise or lower the signal
How it was run: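 H295R, 10 uM forskolin prestim 48 h; cmpd in 0.1% DMSO 48 h; medium MTBE-extracted, HPLC-MS/MS for OH-progesterone; 7-pt std curve; bidirectional fit vs DMSO; MTT viability, chemicals diluted until viability >/=70%.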
In the case of `CO[C@H]1/C=C/O[C@@]2(C)Oc3c(C)c(O)c4c(O)c(c(/C=N/N5CCN(C)CC5)c(O)c4c3C2=O)NC(=O)/C(C)=C\C=C\[C@H](C)[C@H](O)[C@@H](C)[C@@H](O)[C@@H](C)[C@H](OC(C)=O)[C@@H]1C`, the outcome is reported as “inactive”.
For `O=c1c(-c2ccc(O)cc2)coc2cc(O)cc(O)c12`, the AC50 was 30.5 µM (active).
With `O=C1CCC(C2CCCCC2)CC1` the AC50 was 76.8 µM (active).
In the case of `Clc1cc(Cl)c2c(c1)N=C1CCCCCN1C2`, the outcome is reported as “inactive”.
With `Clc1ccccc1C(c1ccccc1)(c1ccccc1)n1ccnc1` the AC50 was 0.0684 µM (active).
With `NC(=O)c1nc(-c2cccc(-c3cc(F)ccc3OCC(F)(F)C(F)(F)F)c2)n[nH]1` the outcome was “inactive”.
With `CCCCOC(=O)c1ccc(O)cc1` the AC50 was 5 µM (active).
In the case of `CC(C)(c1cc(Br)c(O)c(Br)c1)c1cc(Br)c(O)c(Br)c1`, the AC50 is reported as 4.41 µM (active).
For `CC(=O)N1CCN(c2ccc(OC[C@H]3CO[C@](Cn4ccnc4)(c4ccc(Cl)cc4Cl)O3)cc2)CC1`, the AC50 was 0.49 µM (active).
In the case of `CCCCCCCCCCCC[N+](C)(C)C`, the outcome is reported as “inactive”.
In the case of `O=C1c2ccccc2C(=O)N1CCc1noc(-c2ccc(CN3CCCCCC3)s2)n1`, the outcome is reported as “inactive”.
In the case of `Oc1ccc2ccccc2c1`, the AC50 is reported as 13.8 µM (active).
In the case of `CCCCCCCCN(C)CCCCCCCC`, the AC50 is reported as 50 µM (active).
